The supplement of paper PMC9023506
Where a name gives a salt, the structure may show the parent alone.

The compounds below were run on Danio rerio larvae (5 dpf) (assay: optomotor response to fast red moving lines, difference vs DMSO (percentage points (treated minus DMSO)); higher = more of the behaviour than the DMSO vehicle control). Details: 10 µM; exposure time: 3 h pre-incubation + 3 h imaging.
Protocol: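 5-dpf wild-type zebrafish larvae were imaged in 96-well plates. They were treated with 190 Tocris FDA-approved drugs at 10 µM (1 µl/ml DMSO) for 3 h before and 3 h during imaging at 28.5 °C, 48 larvae per drug. Automated image analysis gave % time moving and optomotor responses. Values are drug group mean minus DMSO vehicle mean (n=844), in percentage points, for 10 behaviours.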
For CN[C@H]1CC[C@@H](c2ccc(Cl)c(Cl)c2)c2ccccc21 [Sertraline hydrochloride], the optomotor response was -8.12.
Work on CCC(C)(C)C(=O)O[C@H]1C[C@@H](C)C=C2C=C[C@H](C)[C@H](CC[C@@H]3C[C@@H](O)CC(=O)O3)[C@H]21 [Simvastatin] yielded an optomotor response of -13.2.
Compound COc1ccc(-c2ccc3cc(C(=O)O)ccc3c2)cc1C12CC3CC(CC(C3)C1)C2 [Adapalene] has an optomotor response of -11.7.
Nc1nc(F)nc2c1ncn2[C@@H]1O[C@H](CO)[C@@H](O)[C@@H]1O [Fludarabine] was tested, and the optomotor response was -4.77.
In the case of Cc1nc(-c2ccc(OCC(C)C)c(C#N)c2)sc1C(=O)O [Febuxostat], the optomotor response is reported as 8.02.
For O=C(Nc1c(Cl)cncc1Cl)c1ccc(OC(F)F)c(OCC2CC2)c1 [Roflumilast], the optomotor response was -10.8.
With CN(C)CCc1c[nH]c2ccc(Cn3cncn3)cc12 [Rizatriptan benzoate] the optomotor response was 5.
Compound CCc1nc(N)nc(N)c1-c1ccc(Cl)cc1 [Pyrimethamine] has an optomotor response of 9.74.
In the case of Cc1cc2c(s1)Nc1ccccc1N=C2N1CCN(C)CC1 [Olanzapine], the optomotor response is reported as 9.42.
For CC(C)(C(=O)O)c1ccc(C(O)CCCN2CCC(C(O)(c3ccccc3)c3ccccc3)CC2)cc1 (stereo not given) [Fexofenadine hydrochloride], the optomotor response was -0.251.
In the case of Nc1nc2[nH]cc(CCc3ccc(C(=O)N[C@@H](CCC(=O)O)C(=O)O)cc3)c2c(=O)[nH]1 [Pemetrexed], the optomotor response is reported as -14.2.
Work on CC(C)n1c(/C=C/C(O)CC(O)CC(=O)O)c(-c2ccc(F)cc2)c2ccccc21 (stereo not given) [Fluvastatin sodium] yielded an optomotor response of -5.56.
With Nc1nc(NC2CC2)c2ncn([C@H]3C=C[C@@H](CO)C3)c2n1 [Abacavir hemisulfate] the optomotor response was -1.18.
Work on COCCc1ccc(OCC(O)CNC(C)C)cc1 (stereo not given) [Metoprolol tartrate] yielded an optomotor response of -7.77.
Compound C/C(O)=C(\C#N)C(=O)Nc1ccc(C(F)(F)F)cc1 [Teriflunomide] has an optomotor response of -7.56.
Work on C=C1[C@H](CO)[C@@H](O)C[C@@H]1n1cnc2c(=O)[nH]c(N)nc21 [Entecavir] yielded an optomotor response of -0.927.
Work on OCCOCCN1CCN(C2=Nc3ccccc3Sc3ccccc32)CC1 [Quetiapine hemifumarate] yielded an optomotor response of -5.91.
With CCN(Cc1ccncc1)C(=O)C(CO)c1ccccc1 (stereo not given) [Tropicamide] the optomotor response was -0.214.
Compound CC(=O)O[C@H]1C(=O)[C@@]2(C)[C@H]([C@H](OC(=O)c3ccccc3)[C@]3(O)C[C@H](OC(=O)[C@H](O)[C@@H](NC(=O)c4ccccc4)c4ccccc4)C(C)=C1C3(C)C)[C@]1(OC(C)=O)CO[C@@H]1C[C@@H]2O [Taxol] has an optomotor response of -16.4.
In the case of COC(c1ccccc1)(c1ccccc1)[C@H](Oc1nc(C)cc(C)n1)C(=O)O [Ambrisentan], the optomotor response is reported as -12.3.
In the case of OC(CNCC(O)C1CCc2cc(F)ccc2O1)C1CCc2cc(F)ccc2O1 (stereo not given) [Nebivolol hydrochloride], the optomotor response is reported as -19.6.
In the case of NS(=O)(=O)c1cc(C(=O)O)c(NCc2ccco2)cc1Cl [Furosemide], the optomotor response is reported as 0.619.
In the case of O=c1n(CCCN2CCN(c3cccc(Cl)c3)CC2)nc2ccccn12 [Trazodone hydrochloride], the optomotor response is reported as 5.34.
O=C(O[C@@H]1C[C@@H]2C[C@H]3C[C@H](C1)N2CC3=O)c1c[nH]c2ccccc12 [Dolasetron mesylate] gave an optomotor response of -6.96.
Cc1cn([C@H]2C=C[C@@H](CO)O2)c(=O)[nH]c1=O [Stavudine] showed an optomotor response of -8.38.
Work on CS(=O)(=O)CCNCc1ccc(-c2ccc3ncnc(Nc4ccc(OCc5cccc(F)c5)c(Cl)c4)c3c2)o1 [Lapatinib] yielded an optomotor response of -0.638.
For CN1CCN(CCCN2c3ccccc3Sc3ccc(Cl)cc32)CC1 [Prochlorperazine dimaleate], the optomotor response was 2.92.
Compound COc1cc([C@@H]2c3cc4c(cc3[C@@H](O[C@@H]3O[C@@H]5CO[C@@H](C)O[C@H]5[C@H](O)[C@H]3O)[C@H]3COC(=O)[C@H]23)OCO4)cc(OC)c1O [Etoposide] has an optomotor response of -4.84.
For CN1CC[C@@H](NC(=O)Nc2ccc(C#N)cc2)C[C@@H]1c1nc2ccccc2[nH]1, the optomotor response was -0.171.
With COc1cc2nc(N3CCN(C(=O)C4COc5ccccc5O4)CC3)nc(N)c2cc1OC (stereo not given) [Doxazosin mesylate] the optomotor response was -4.8.
Work on Nc1ncn([C@H]2C[C@H](O)[C@@H](CO)O2)c(=O)n1 [Decitabine] yielded an optomotor response of 1.67.
Work on COc1ccc(C[C@@H](C)NC[C@H](O)c2ccc(O)c(NC=O)c2)cc1 [Arformoterol tartrate] yielded an optomotor response of -17.7.
For Nc1cc(N2CCCCC2)nc(N)[n+]1[O-] [Minoxidil], the optomotor response was 2.09.
For CCN(CC)CCNC(=O)c1c(C)[nH]c(/C=C2\C(=O)Nc3ccc(F)cc32)c1C [Sunitinib malate], the optomotor response was 10.6.
CC(C)CN(C[C@@H](O)[C@H](Cc1ccccc1)NC(=O)O[C@H]1CO[C@H]2OCC[C@H]21)S(=O)(=O)c1ccc(N)cc1 [Darunavir] gave an optomotor response of 1.68.
In the case of CCc1c2c(nc3ccc(OC(=O)N4CCC(N5CCCCC5)CC4)cc13)-c1cc3c(c(=O)n1C2)COC(=O)[C@]3(O)CC, the optomotor response is reported as 0.47.
NS(=O)(=O)c1cc2c(cc1Cl)NC(C1CC3C=CC1C3)NS2(=O)=O (stereo not given) [Cyclothiazide] showed an optomotor response of -3.47.
CCCc1nc(C(C)(C)O)c(C(=O)O)n1Cc1ccc(-c2ccccc2-c2nnn[nH]2)cc1 [Olmesartan] gave an optomotor response of -5.64.
Work on CCOc1nc2cccc(C(=O)O)c2n1Cc1ccc(-c2ccccc2-c2noc(=O)[nH]2)cc1 [Azilsartan] yielded an optomotor response of -3.36.
CC(C)c1nc(CN(C)C(=O)N[C@H](C(=O)N[C@@H](Cc2ccccc2)C[C@H](O)[C@H](Cc2ccccc2)NC(=O)OCc2cncs2)C(C)C)cs1 [Ritonavir] was tested, and the optomotor response was -9.38.
